Several values for one entry are separate records, joined by “and”; a condition that tells them apart may be missing. Equal entries are not always repeated. Activity calls are given as the source filed them. Unless noted, how the calls were made is not given here.

In assay [1] the test system is XIP peptide (Xip251-270) binding. Kind of assay: small-molecule binders of XIP peptide, primary screen, biochemical, small-molecule microarray, fluorescence 635/667 nm, 0.1 µg/mL protein (AID 1182). As to conditions: fluorescent protein binding, 635 nm, higher = more signal, called active from +8 up or from −8 down.
The test system of another assay is XIP peptide (Xip251-270). In words: small-molecule binders of XIP peptide, primary screen, biochemical, small-molecule microarray, fluorescence 635/667 nm, 0.5 µg/mL protein (AID 1183). The note with it: small-molecule microarray binding, fluorescence 635 nm; higher = more signal.
A short description of assay [2]: Plasmodium falciparum growth inhibition, primary screen, strain 3D7, DAPI fluorescence, 100 nL (AID 1184).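 Further: parasites grown inside human red blood cells in medium with human serum.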 The note with it: P. falciparum 3D7 growth, 3 d, higher = more signal.
Assay [3] concerns the target Homeobox protein Hox-A13 (Mus musculus) (UniProt Q62424). In words: inhibitors of HoxA13-DNA binding, primary screen, biochemical, fluorescence polarization, labeled oligonucleotide (AID 1185). As to conditions: 15 min, higher = more signal, called active from +8 up or from −8 down.
A short description of assay [4]: inhibitors of hydroxyurea-induced Chk1 phosphorylation, primary screen, imaging, HeLa, phospho-Chk1 antibody, percent positive cells (AID 1186). The note with it: hydroxyurea-induced phospho-Chk1 immunofluorescence imaging, higher = more signal.
Assay [5] can be described thus: inhibitors of hydroxyurea-induced Chk1 phosphorylation, primary screen, imaging, HeLa, phospho-Chk1 nuclear intensity (AID 1187). As to conditions: hydroxyurea-induced phospho-Chk1 immunofluorescence imaging, higher = more signal.

Sequence of Homeobox protein Hox-A13 (Mus musculus) (Q62424 whole entry, looked up): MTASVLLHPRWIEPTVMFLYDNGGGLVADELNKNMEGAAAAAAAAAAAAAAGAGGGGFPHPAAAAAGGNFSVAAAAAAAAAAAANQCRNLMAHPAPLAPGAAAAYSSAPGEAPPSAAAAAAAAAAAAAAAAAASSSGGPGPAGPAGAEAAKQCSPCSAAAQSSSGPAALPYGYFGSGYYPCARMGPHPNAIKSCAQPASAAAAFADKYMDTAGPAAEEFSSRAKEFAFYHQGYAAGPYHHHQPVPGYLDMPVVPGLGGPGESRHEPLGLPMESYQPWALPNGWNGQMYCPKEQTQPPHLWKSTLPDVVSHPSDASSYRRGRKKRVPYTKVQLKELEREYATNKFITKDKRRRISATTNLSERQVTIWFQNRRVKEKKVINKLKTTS

As to `C=CCN(C(=O)C1N(CCOCCO)C(=O)C2C(C(=O)O)C3C=CC21O3)c1ccc(OC)cc1` (stereo unspecified), the composite z-score in assay [1] is -0.675 (inactive) and -0.315 (inactive); in the assay on XIP peptide (Xip251-270) it was 0.138 and 0.24. Also, the z-score in assay [2] was 0.301 and -0.0133; in assay [3], -1.06 (inactive) and -0.636 (inactive); in assay [4] it was 0.0962 (inactive) and 0.399 (inactive); in assay [5], -0.087 (inactive) and 0.191 (inactive).

In the case of `CCC[C@@H]1C[C@@]1(CCC)[C@@H](NC(=O)c1ccc(-c2ccccc2)cc1)c1cccc(Cl)c1`, the composite z-score was 0.176 (inactive) and 0.184 (inactive) in assay [1]; -0.659 and 0.146 in the assay with XIP peptide (Xip251-270). Moreover, the z-score in assay [2] was -0.687 and -1.16; in assay [3], -3.47 (inactive) and -5.25 (inactive); in assay [4], 0.722 (inactive) and 0.514 (inactive); in assay [5] it was -0.198 (inactive) and 0.301 (inactive).

`C=CCN(CCCCC)C(=O)C1N(CCOCCO)C(=O)C2C(C(=O)O)C3C=CC21O3` (stereo unspecified): the composite z-score in assay [1] was 0.901 (inactive) and -0.15 (inactive); in the assay with XIP peptide (Xip251-270), 0.571 and -1.58. The z-score was 0.234 and 0.841 in assay [2]; -1.09 (inactive) and -0.752 (inactive) in assay [3]; 0.0583 (inactive) and 0.485 (inactive) in assay [4]; 0.233 (inactive) and -0.0615 (inactive) in assay [5].

On to `C=CCN(C(=O)C1N(c2ccc(CCO)cc2)C(=O)C2C(C(=O)O)C3C=CC21O3)c1ccc(OC)cc1` (stereo unspecified), for which the composite z-score in assay [1] was 0.777 (inactive) and -0.925 (inactive); in the assay on XIP peptide (Xip251-270) it was 0.936 and -0.824. Further, the z-score in assay [2] was -1.09 and -0.417; in assay [3] it was -1.87 (inactive) and -0.733 (inactive); in assay [4], -0.265 (inactive) and -0.271 (inactive); in assay [5] it was -0.268 (inactive) and -0.384 (inactive).

Consider `C=C[C@@H](C)[C@@H](O)c1ccc(OCCO)cc1`, for which the composite z-score in assay [1] was -0.704 (inactive) and -0.999 (inactive); in the assay with XIP peptide (Xip251-270) it was -0.664 and 0.0227. Further, the z-score in assay [2] was -0.892 and 0.0904; in assay [3], -0.592 (inactive) and -0.123 (inactive); in assay [4], 1.19 (inactive) and -0.153 (inactive); in assay [5], 1.48 (inactive) and 0.641 (inactive).

For the compound `C=CCN(CCCCC)C(=O)C1N(C(C)(C)CO)C(=O)C2C(C(=O)O)C3C=CC21O3` (stereo unspecified), the composite z-score is -0.53 (inactive) and -1 (inactive) in assay [1]; -0.417 and -1.97 in the assay with XIP peptide (Xip251-270). For the same compound, the z-score in assay [2] was -0.0999 and 0.86; in assay [3], -0.598 (inactive) and 0.0686 (inactive); in assay [4], 0.0341 (inactive) and -0.15 (inactive); in assay [5], 0.436 (inactive) and 0.287 (inactive).

As for `CCOC(=O)C[C@H]1[C@H](OC(=O)c2ccccc2-c2ccccc2)[C@@H](NC(=O)Cc2ccc(OC)cc2)c2cc(OCCCO)ccc2N1C(=O)Cc1ccc(OC)cc1`, the composite z-score in assay [1] was 0.645 (inactive) and -0.44 (inactive); in the assay on XIP peptide (Xip251-270), 0.0988 and -0.0465. Besides, the z-score in assay [2] was -1.83 and -1.26; in assay [3], -0.622 (inactive) and -3.3 (inactive); in assay [4], -0.901 (inactive) and 0.898 (inactive); in assay [5], -0.496 (inactive) and 0.836 (inactive).

`CCCCN1CC=CC23O[C@@H]4C=CCCOC(=O)C4[C@H]2C(=O)N(C(C)CO)[C@@H]3C1=O` (stereo partly specified): the composite z-score in assay [1] is -0.0981 (inactive) and -0.455 (inactive); with XIP peptide (Xip251-270) it was -0.41 and -0.585. Moreover, the z-score is 0.0728 and -0.271 in assay [2]; -5.84 (inactive) and -4.77 (inactive) in assay [3]; 0.34 (inactive) and -0.204 (inactive) in assay [4]; 0.293 (inactive) and -0.258 (inactive) in assay [5].

For `C=CCN(Cc1ccccc1)C(=O)C1N(CCOCCO)C(=O)C2C(C(=O)O)C3C=CC21O3` (stereo unspecified), the composite z-score is 0.463 (inactive) and -0.202 (inactive) in assay [1]; -1.03 and -0.657 in the assay with XIP peptide (Xip251-270). Besides, the z-score in assay [2] is -0.506 and -0.253; in assay [3] it was 0.429 (inactive) and -0.659 (inactive); in assay [4] it was -0.0844 (inactive) and 1.49 (inactive); in assay [5], 0.031 (inactive) and 1.13 (inactive).

As to `C=CCN(CCCC)C(=O)C1N(CCCCCCO)C(=O)C2C(C(=O)O)C3C=CC21O3` (stereo unspecified), the composite z-score in assay [1] is -0.489 (inactive) and -0.198 (inactive); with XIP peptide (Xip251-270) it was -0.838 and -0.558. The z-score in assay [2] is 1.51 and 1.68; in assay [3] it was -0.284 (inactive) and -0.72 (inactive); in assay [4] it was 0.527 (inactive) and 1.03 (inactive); in assay [5] it was 0.977 (inactive) and 1.09 (inactive).

Turning to `C=C[C@H](C)[C@H](O)c1ccc(O)c2ccccc12`, the composite z-score in assay [1] is -0.389 (inactive) and -0.742 (inactive); in the assay with XIP peptide (Xip251-270) it was -0.236 and 0.788. The z-score in assay [2] was 0.138 and 0.719; in assay [3] it was -3.07 (inactive) and -2.91 (inactive); in assay [4], -1.1 (inactive) and -1.31 (inactive); in assay [5], -0.114 (inactive) and -0.271 (inactive).

Turning to `C=CCN(C(=O)C1N(c2c(Cl)cccc2CO)C(=O)C2C(C(=O)O)C3C=CC21O3)c1ccc(OC)cc1` (stereo unspecified), the composite z-score in assay [1] is -0.241 (inactive) and -0.23 (inactive); in the assay on XIP peptide (Xip251-270) it was 0.74 and 0.312. The z-score in assay [2] is -0.927 and 0.408; in assay [3] it was -1.96 (inactive) and 0.908 (inactive); in assay [4], -0.6 (inactive) and -1.27 (inactive); in assay [5], 0.0631 (inactive) and -0.682 (inactive).

Consider `C=CCN(CCCC)C(=O)C1N(C(C)(C)CO)C(=O)C2C(C(=O)O)C3C=CC21O3` (stereo unspecified), for which the composite z-score in assay [1] is -0.485 (inactive) and -0.807 (inactive); in the assay on XIP peptide (Xip251-270), 0.214 and -0.185. Moreover, the z-score is 0.102 and 0.116 in assay [2]; -0.224 (inactive) and -0.0596 (inactive) in assay [3]; -0.356 (inactive) and 0.83 (inactive) in assay [4]; -0.0315 (inactive) and 1.16 (inactive) in assay [5].

On to `C=CCN(C(=O)C(c1cccs1)N(C(=O)/C=C\C(=O)O)C(C)(C)CO)C(C)(C)C` (stereo unspecified), for which the composite z-score is 0.075 (inactive) and -0.479 (inactive) in assay [1]; -0.796 and 0.851 in the assay on XIP peptide (Xip251-270). Besides, the z-score in assay [2] is 0.37 and -0.0391; in assay [3] it was 0.692 (inactive) and 0.558 (inactive); in assay [4] it was -0.225 (inactive) and -0.215 (inactive); in assay [5], 0.269 (inactive) and 0.799 (inactive).

`COC(=O)[C@@]1(Cc2ccc(OC)cc2)[C@H]2c3cc(C(=O)N(C)C)n(Cc4ccc(O)c(OC)c4)c3C[C@H]2CN1C(=O)c1ccccc1`: the composite z-score in assay [1] was 0.371 (inactive) and 0.389 (inactive); in the assay with XIP peptide (Xip251-270) it was 0.594 and 0.642. Besides, the z-score in assay [2] was -1.65 and -1.56; in assay [3], -5.37 (inactive) and -3.28 (inactive); in assay [4], 0.402 (inactive) and -0.804 (inactive); in assay [5], 0.504 (inactive) and -0.921 (inactive).

Consider `COC(=O)[C@@]1(Cc2ccc(F)cc2)[C@H]2c3cc(C(=O)N4CCCC4)n(Cc4c(CO)[nH]cc(C)c4=O)c3C[C@H]2CN1C(=O)c1ccccc1`, for which the composite z-score in assay [1] was 1.1 (inactive) and 0.516 (inactive); in the assay on XIP peptide (Xip251-270), -0.307 and 0.761. The z-score in assay [2] was -1.4 and -1.6; in assay [3] it was -5.99 (inactive) and -5.23 (inactive); in assay [4], 0.113 (inactive) and 0.998 (inactive); in assay [5], 0.0243 (inactive) and 0.533 (inactive).
